Each structure is given as a SMILES string. About 13,000 (27%) of roughly 48,000 compounds showed an effect of 50% or more. The list shows a part of the results.

The subject of this experiment is Wolbachia pipientis. Briefly: Anti-Wolbachia Cell-Based Screen. The format is functional. Details: scale not given: in the data most compounds retested in dose-response had high values. To be noted: 5 µM.
On to `COCC1CN(Cc2ccoc2)Cc2cn(C)nc21` (stereo unspecified), for which the “Percent Effect” value is on record as 2.216%. The value for `Cn1cnnc1C1CCCN(C(=O)Cc2ccc3c(c2)OCCO3)C1` (stereo unspecified) was 17.9%; that for `CC(NC1(CNC(=O)C(C)(C)C#N)CCOCC1)c1ccccc1` (stereo unspecified) was -5.654%. The value for `O=C1OCCC1N1CCN(c2cnccn2)CC1` (stereo unspecified) was -13.03%. Then `Cc1cc(=O)n2ncnc2n1CC(O)c1ccccc1F` (stereo unspecified), with -9.153%. Consider `O=C(O)c1nc(SCc2ccc(F)cc2)ncc1Br`, for which the “Percent Effect” value is reported as 202.4%. Then `CCc1ncc2c(n1)CN(Cc1nc(-c3ccco3)oc1C)CC2`, with 106.4%; and `O=C(N[C@@H]1CCN(c2nccc3ccccc23)C[C@H]1O)c1cnccn1`, with -5.026%. Then `COc1ccc(CN2CCO[C@H]3[C@H](OCCN4CCCC4)CC[C@@H]32)cc1.O=C(O)C(F)(F)F.O=C(O)C(F)(F)F`, with 97.25%. With `c1ccc(CCN2CCCC(c3ccnc4nccn34)C2)cc1` (stereo unspecified), the “Percent Effect” value is given as 130.1%. Then `O=C(O)C(F)(F)F.O=C(c1ccccc1)N1CCCn2c(CN3CCCCC3)nnc2C1`, with -7.245%. The value for `Cc1cc(CN2CC[C@@H]3[C@@H](CCC(=O)N3CCc3c[nH]cn3)C2)oc1C` was -14.05%; that for `CC1c2ncc(COCc3ccccn3)n2CCN1C1CCCC1.O=C(O)C(F)(F)F.O=C(O)C(F)(F)F` (stereo unspecified) was 16.64%. The value for `COc1ccc(N2Cc3nc(=O)[nH]n3C2=O)cc1` was -10.45%; that for `CCN(Cc1cccc2c1OCO2)C(=O)NCc1ccccn1` was 102.4%; that for `O=C(c1cn2cc(Cl)ccc2n1)N1CCC(CCn2cccn2)CC1` was 2.946%. As for `Cc1ncsc1C(=O)NC1CCN(c2ncccc2C#N)CC1`, the “Percent Effect” value is 3.03%. Then `CCc1ccsc1C(=O)N1CCN(CC(N)=O)CC1`, with 101.9%. The value for `O=C(c1csc(-c2cccs2)n1)N1CCN2CCCCC2C1` (stereo unspecified) was 1.576%; that for `COCc1cc(CC2(NCc3ccccc3Cl)COC2)no1` was -15.27%; that for `Cc1ccc(-c2noc(CNCC3CN(C)CCO3)n2)cc1F` (stereo unspecified) was 8.94%. The value for `CCOc1ccccc1OC1CCN(C(=O)c2nc(=O)[nH][nH]2)CC1` was -16.56%; that for `COCC(=O)N1CCc2c(nnn2C)C1COCCN1CCCC1.O=C(O)C(F)(F)F` (stereo unspecified) was -0.9958%; that for `CCc1ccccc1-n1cc(O)c(C(=O)N2CCCCC2)n1` was -6.715%. Consider `Cc1ccc(C(=O)N2CCC3(CCN3c3ncccn3)C2)cn1.O=C(O)C(F)(F)F` (stereo unspecified), for which the “Percent Effect” value worked out at 98.39%. The value for `O=C(c1cccnc1N1CCCC1)N1CCOC(c2ccccc2)C1` (stereo unspecified) was 5.885%; that for `O=C(O)C(F)(F)F.O=C(O)C(F)(F)F.c1cc2c(cc1CN1C[C@@H]3COC[C@@H](N4CCCC4)[C@@H]3C1)OCO2` was 5.593%; that for `O=C(C1CCCC1)N1CC[C@]2(O)CCN(Cc3ncccn3)C[C@@H]2C1` was -5.051%. On to `CC(C)(CO)CCCNC(=O)N1CCc2c(F)ccc(F)c2C1`, for which the “Percent Effect” value is given as 36.67%. The value for `Cc1nc(C)c(C(=O)N2CCCC2(C)C(=O)NC2CCCC2)o1` (stereo unspecified) was 148.2%; that for `CCc1cnc(CN2CCCC2c2noc(C3CC3)n2)o1` (stereo unspecified) was 2.963%. Then `CNC(=O)CS(=O)(=O)C1CCN(S(=O)(=O)c2ccccc2Cl)CC1`, with 17.8%; and `CN1CCC2(Cc3ccccc3CN(C(=O)Cc3cccc(Cl)c3)C2)C1` (stereo unspecified), with 135.8%; and `Nc1no[n+]([O-])c1C(=O)NCc1cccnc1`, with 115%. For `Cc1ccccc1-n1cnnc1SCCOCC1CCCO1` (stereo unspecified), the “Percent Effect” value is reported as -11.81%. Then `O=C(Nc1nnn[nH]1)c1ccc(I)c(F)c1`, with 14.38%; and `CCCC(O)CN1CCC(=O)N(Cc2ccccc2)Cc2ccccc21` (stereo unspecified), with 123.8%; and `CC(C)(C)C(O)CCNC(=O)c1ccc(F)cc1Cl` (stereo unspecified), with 15.76%. For `Cc1csc(NC(=O)C2CCN(Cc3cccc4c3OCCO4)CC2)n1`, the “Percent Effect” value was 93.8%. The value for `CS(=O)(=O)N1CC2(CCCN(CC3CC3)C2)Cc2ccccc21` (stereo unspecified) was 118.5%. As for `CS(=O)(=O)N1CCOCC2(CCN(Cc3ccc[nH]3)CC2)C1.O=C(O)C(F)(F)F`, the “Percent Effect” value is listed as -6.777%. The value for `Cc1nnc(N2CC[C@@H](OCC3CC3)[C@@H](Cc3ccccc3)C2)s1.O=C(O)C(F)(F)F` was 4.615%; that for `CC(=O)c1cccc(S(=O)(=O)N2CCC(c3noc(C)n3)CC2)c1` was -3.648%; that for `Cc1cc(CN2CCN(c3nn4cc(C)nc4s3)CC2)on1` was 9.459%. The value for `Cc1ccc(CN2CCn3c(CNC(=O)c4cccn4C)cnc3C2)s1.O=C(O)C(F)(F)F` was 57.4%. The value for `CCn1ccnc1C1CCN(C(=O)C(O)c2ccc(OC)cc2)CC1` (stereo unspecified) was 13.84%.

As to `O=C(NCCCn1ccnc1)N1CCCC1c1ccncc1` (stereo unspecified), the “Percent Effect” value was determined as 0.09304%. Then `CN(Cc1cccnc1)[C@@H]1CN(C(=O)c2ccoc2)[C@@H]2CCCO[C@H]12.O=C(O)C(F)(F)F.O=C(O)C(F)(F)F`, with 116.4%. The value for `O=S(=O)(N1CCOCC1)N1CCCC(c2ccccn2)C1` (stereo unspecified) was 113%; that for `CC(C)c1nc(CN2CCN(Cc3ccccn3)CC2)cs1` was -4.826%. The value for `Cc1cc(C)cc(NC(=O)N(CCC#N)CCCN(C)C)c1` was 13.87%; that for `Cn1cc(-c2ncc3c(c2C(=O)O)CCN(CC2CCOC2)C3)cn1` (stereo unspecified) was 111.7%; that for `Cc1cccc(CC2COCCN(Cc3nccn3C)C2)n1` (stereo unspecified) was 119.1%.

`CN(CCNC(=O)Nc1ccncc1)C1CCCCC1`: the “Percent Effect” value was -10.45%.

Regarding `CC(C)N(C)C(=O)C1CSCN1S(=O)(=O)c1ccccc1F` (stereo unspecified), the “Percent Effect” value was 0.8894%. As for `CCN(Cc1ccoc1)C(C(N)=O)c1cccc(Br)c1` (stereo unspecified), the “Percent Effect” value is 12.55%. Regarding `CCO[C@H]1C[C@@H](O)C12CCN(S(=O)(=O)c1ccccc1OC)CC2`, the “Percent Effect” value was determined as -9.049%. Then `CC(C)(C)C(=O)NCCC(=O)NC(C)(C)c1ccc2c(c1)OCCO2`, with 1.419%. Regarding `CC(Oc1ccccc1C#N)C(=O)NC1CC1` (stereo unspecified), the “Percent Effect” value is 12.68%. The value for `CCC(CNC(=O)c1ccccc1OC)N1CCc2ccccc2C1` (stereo unspecified) was 13.81%. The value for `CCc1ccccc1OCCN(C)C(=O)CCN1CCCO1` was 2.484%; that for `CCN(CC(=O)Nc1cc(C(C)(C)C)no1)Cc1ccc(Cl)s1` was 1.082%; that for `COC(=O)NCc1ccc(NC(=O)CC2=CCCCC2)cc1` was -4.854%. The value for `CNCc1cn(C2CCN(C(=O)NCc3ccco3)CC2)nn1` was 17.43%; that for `COC(=O)C1CCN(c2cc(C)nc(-c3ccncc3)n2)CC1` was 111%; that for `CC(Cc1ccco1)NC(=O)C1=NN(c2ccccc2)C(=O)CC1` (stereo unspecified) was -5.577%. As to `Cc1noc(NCc2ccc(F)cc2F)n1`, the “Percent Effect” value amounted to 23.53%. Then `COc1ccc(C(C(=O)O)N2CCN(C3CCCCC3)CC2)cc1OC` (stereo unspecified), with -12.55%. Consider `COc1cc(C)c(C2CC(=O)NCc3nc4sccn4c32)cc1C` (stereo unspecified), for which the “Percent Effect” value is -46.51%. Take `CC(C)c1nnc2n1CCN(C(=O)COc1ccc(C(N)=O)cc1)C2`: the “Percent Effect” value was -6.982%.

For the compound `CCn1cc(-c2nn3c(C(F)(F)F)nnc3s2)cn1`, the “Percent Effect” value is recorded as 71.37%.

These data come from ChEMBL document CHEMBL3988442, “University of Dundee, Small-Polar-MMV Screening Library” (2021).
